Rows were chosen to be rich in hits. Some 7% of all compounds tested hit in one or more screens of this group.
BAZ2B inh: inhibitors of human BAZ2B bromodomain. AID 504333. Q9UIF8. AlphaScreen BAZ2B-H3K14Ac peptide displacement. Potency, µM (top dose mostly 114 µM), without a hit: top-dose activity change, negative = inhibition, actives largely listed as inhibitors. 360,000 compounds, 4.4% hits; also: potency is read from the fitted curve at half-maximal effect; % is scaled to controls: 0 for no effect and ±100 for the full control effect; nearly all actives have a fitted effect of over 60% in size
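Protein-peptide AlphaScreen: BAZ2B 50 nM, b-H3K14Ac 50 nM, 1x PBS pH 7.4 + 0.01% Tween-20. Preincubation 30 min RT; cpd 30 min RT (top 110 uM); beads 20 min RT, light-protected.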
JMJD2A Tudor: JMJD2A Tudor domain (human) inhibition; 390,000 compounds, 4.4% hits; Potency, µM (titrated, usually from 114 µM), without a hit: top-dose activity change, negative = inhibition, hits mostly inhibitors; O75164; AID 504339; AlphaScreen JMJD2A-Tudor / H3K4me3 peptide binding; also: potency is read from the fitted curve at half-maximal effect; % is scaled to controls: 0 for no effect and ±100 for the full control effect; nearly all actives have a fitted effect of over 50% in size
HP1b binding inh: HP1-beta chromodomain-methylated histone interaction inhibition | 390,000 compounds, 0.56% hits | AlphaScreen HP1-beta / biotin-H3K9me3 peptide binding | Potency, µM (top dose mostly 114 µM), for inactives: at the highest dose activity change, negative = inhibition, hits mostly inhibitors; also: potency is read from the fitted curve at half-maximal effect; nearly all actives have a fitted effect of over 70% in size
Target sequence (P83916 whole entry, looked up): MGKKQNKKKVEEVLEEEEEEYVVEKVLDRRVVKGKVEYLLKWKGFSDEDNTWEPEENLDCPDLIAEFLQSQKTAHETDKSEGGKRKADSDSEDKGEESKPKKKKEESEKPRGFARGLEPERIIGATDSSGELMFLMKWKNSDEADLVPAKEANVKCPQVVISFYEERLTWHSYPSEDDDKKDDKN
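HP1-beta protein (50 nM final) preincubated 30 min at room temperature with biotinylated H3(1-18)K9me3 peptide (50 nM) in PBS pH 7.4, 0.01% Tween-20, then compound added for 30 min. AlphaScreen streptavidin donor/nickel chelate acceptor beads (10 ug/mL final), 30 min dark, luminescence read.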
PLK1 PBD block: blocks phosphopeptide binding to human PLK1 polo-box domain; AID 720504; Plk1 PBD binding of FITC phosphopeptide, fluorescence polarization; P53350; 360,000 compounds, 2.8% hits; Potency, µM, inactives show max response, negative = inhibition, most hits filed as inhibitors; also: potency is read from the fitted curve at half-maximal effect; series mostly up to about 57 µM; % is scaled to controls: 0 for no effect and ±100 for the full control effect; nearly all actives have a fitted effect of over 65% in size
PI5P4K alpha inh: inhibitors of human PI5P4K alpha | AID 652105 | max response, % | PI5P4Kalpha enzyme, ADP-Glo luminescence, 60 min; active compounds read low | 330,000 compounds, 1.2% hits; active = max response of -50% or lower; inconclusive = between -30% and -50%; inactive = -30% or higher; also: value at the top dose of about 77 µM; % is scaled to controls: 0 for no effect and ±100 for the full control effect
Target sequence (P48426 whole entry, looked up): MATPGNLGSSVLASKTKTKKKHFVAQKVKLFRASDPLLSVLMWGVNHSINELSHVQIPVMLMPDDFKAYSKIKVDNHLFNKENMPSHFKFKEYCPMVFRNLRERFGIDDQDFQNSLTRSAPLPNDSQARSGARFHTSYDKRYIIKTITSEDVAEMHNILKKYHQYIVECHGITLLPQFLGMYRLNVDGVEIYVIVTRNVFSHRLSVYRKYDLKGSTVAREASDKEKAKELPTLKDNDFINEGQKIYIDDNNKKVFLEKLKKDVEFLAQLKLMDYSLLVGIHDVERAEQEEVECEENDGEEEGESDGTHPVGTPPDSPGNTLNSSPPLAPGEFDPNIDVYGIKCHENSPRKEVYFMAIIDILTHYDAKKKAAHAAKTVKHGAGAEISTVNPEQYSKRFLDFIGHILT
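Single end-point luminescence (ADP-Glo) quantified ADP from PI5P4Kalpha turnover; ATP 5 microM final, 1 h at RT, 0.1% CHAPS and 0.28 mM EGTA in HEPES pH 7.4.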
GCN5L2 inh: inhibitors of human GCN5L2 histone acetyltransferase; GCN5L2 HAT assay, ThioGlo1 CoA-SH fluorescence; Potency, µM (highest dose often 58.9 µM), for the others: at the top dose activity change, negative = inhibition, hits mostly inhibitors; 390,000 compounds, 0.21% hits; also: potency is read from the fitted curve at half-maximal effect; % is scaled to controls: 0 for no effect and ±100 for the full control effect
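GCN5L2 (20 nM) in 50mM HEPES pH 7.5, 0.1mM EDTA, 0.01% Tween-20 preincubated 15 min with compounds at room temperature. Reaction started with H3(1-25) 75uM, acetyl-CoA 70uM, ThioGlo1 50uM; CoA-thiol fluorescence (Ex340/Em540) read at 0 and 20 min.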
ME-1 prolif: ME-1 cell growth inhibition; shares compounds with BAZ2B inh; ME-1 cell proliferation, ATP luminescence, 48 h; Potency, µM (series often up to 56.1 µM), inactives show at the top dose activity change, negative = inhibition, hits mostly inhibitors; 140 compounds, 20% hits
Active calls of the source: *; ? = inconclusive; . = no result shown; [ ] = another dose, or the depositor's remark. Unless noted, calls follow the shape of the dose curve; as a rule, active = well fitted curve in the direction sought with a large enough effect; inconclusive = small, poorly fitted or top-dose-only effect, or another doubt; inactive = no such curve, though single readings can be large; an effect the other way counts as inactive or inconclusive.

SMILES | BAZ2B inh | JMJD2A Tudor | HP1b binding inh | PLK1 PBD block | PI5P4K alpha inh | GCN5L2 inh | ME-1 prolif
CC1CCN(C(=O)COC(=O)CNC(=O)C23CC4CC(CC(C4)C2)C3)CC1 | -5% | -6% | 36% | 1% | -2 | 1% | .
Cc1nnsc1C(=O)Nc1ccc(S(=O)(=O)N2CCCCC2C)cc1 (centres undefined) | -5%[57.1 µM] | -12% | 17% | -20% | 2 | -2% | .
CCCCC(=O)N(C)c1c(C)nc2ccc(C(=O)N3CCN(S(=O)(=O)CC)CC3)cn12 | . | . | . | 3% | 1 | . | .
Oc1ccc(/C=N/NC(=S)Nc2cccnc2)c(O)c1 | 2.8µM* | 40µM* | -13% | ? | -75* | -3% | 14µM*
COc1ccccc1NC(=O)c1ccc2c(c1)N(CC#N)C(=O)C(C)(C)O2 | -8% | 6% | 22% | 0% | 3 | -11% | .
CC(=O)Oc1cc(-c2coc3cc(OC(C)=O)c(OC(C)=O)c(OC(C)=O)c3c2=O)cc(OC(C)=O)c1OC(C)=O | . | . | . | . | . | -3% | 4%
O=c1oc2c(O)c(O)cc3c(=O)oc4c(O)c(O)cc1c4c23 | 0.79µM* | 0.71µM* | ? | 8.4µM* | -100* | ? | -8%
O=S(=O)(Nc1ccc(Cl)c(C(F)(F)F)c1)c1cnc[nH]1 | 7% | -3% | 16% | -6% | -5 | 3% | .
CC(=O)c1ccc(NC(=O)c2cc3c(=O)oc4ccc(C)cc4c3s2)cc1 | 1% | -6% | 19% | . | . | -4% | .
COc1ccc(-c2csc(N)n2)cc1 | -11% | -27% | 4% | 1% | -4 | -12% | -11%[25.6 µM]
Oc1ccc(/C=N/NC(=S)Nc2cccnc2)c(O)c1O | 2.2µM* | 3.5µM* | 5µM* | 6.7µM* | -96* | -9% | ?
Cc1ccc(/C=N/NC(=O)C(=O)N/N=C/c2ccc(C)o2)o1 | -10% | -24% | 33% | -4% | 0 | -9% | .
CCNC1=C(Cl)C(=O)c2ccccc2C1=O | 35µM* | 50µM* | ? | -4% | -11 | ? | ?
COc1ccc(C2Sc3ccccc3N(CCN(C)C)C(=O)C2OC(C)=O)cc1 (centres undefined) | . | . | . | . | . | 3% | 4%
COc1ccc(NC(=O)c2cc(-c3ccc(C)o3)nc3ccccc23)c(OC)c1 | . | ? | 14% | -12% | -27 | . | .
CCc1ccc(NC(=O)c2nc3nc(C)cc(C(F)F)n3n2)cc1 | 0% | -17% | 11% | . | . | -2% | .
COc1ccc(OC)c(-c2c3cc(O)c(=O)cc-3oc3cc(O)c(O)cc23)c1 | 2.8µM* | 1.6µM* | ? | 2.1µM* | -101* | ? | 22µM*
CCOC(=O)N1CCc2c(sc3nc[nH]c(=O)c23)C1 | -3% | -9% | 9% | 10% | -8 | -19% | .
CN1CCN(S(=O)(=O)c2ccc3c(c2)C(C)(C)C(=O)N3C)CC1 | 4% | -1% | 36% | 0% | -1 | -5% | .
O=c1[nH]cc(I)cc1I | 3% | -4% | 46% | -5% | -2 | -1% | -5%[25.6 µM]
CCc1ccc(-n2cc(-c3ccc([N+](=O)[O-])cc3)[nH]c2=S)cc1 | -36% | -24% | 9% | -8% | -13 | -7% | .
O=C1C2CCc3ccccc3C2N1c1ccccc1 (centres undefined) | -1% | -11% | 29% | -9% | 1 | -3% | .
CC(NC(=O)c1ccc2c(c1)sc1nc(-c3ccc(F)cc3)cn12)C12CC3CC(CC(C3)C1)C2 (centres undefined) | -16% | -9% | 41% | . | . | -4% | .
Cc1c(Cl)cccc1Nc1nn2c(=O)c3ccc(C(=O)N(C)Cc4ccccc4)cc3nc2s1 | -4% | -14% | 9% | . | . | -16% | .
COc1ccc(Cl)cc1NC(=O)CCC(=O)N1CCOc2ccccc21 | -32% | 9% | 34% | . | . | -6% | .
SMILES | BAZ2B inh | JMJD2A Tudor | HP1b binding inh | PLK1 PBD block | PI5P4K alpha inh | GCN5L2 inh | ME-1 prolif
COc1ccc(-c2nc(-n3c(C)c(C(C)=O)c(C(C)=O)c3C)sc2C)cc1 | ? | ? | 23% | -9% | . | 1% | .
CN(C)CCc1c[nH]c2ccc(CC3COC(=O)N3)cc12 (centres undefined) | . | . | . | . | . | -10% | -6%
C[C@H](NC(=O)c1ccccc1Cl)C(=O)OCC(=O)NNC(=O)c1cccs1 | 6% | -18% | 10% | -7% | -18 | -9% | .
COc1cc(C2c3cc4c(cc3C(OC3OC5COC(C)O[C@@H]5C(O)C3O)C3COC(=O)C23)OCO4)cc(OC)c1O (some centres undefined) | . | . | . | . | . | 13% | 0.79µM*
O=C(OCC1OC(OC(=O)c2cc(O)c(O)c(OC(=O)c3cc(O)c(O)c(O)c3)c2)[C@@H](OC(=O)c2cc(O)c(O)c(OC(=O)c3cc(O)c(O)c(O)c3)c2)C(OC(=O)c2cc(O)c(O)c(OC(=O)c3cc(O)c(O)c(O)c3)c2)C1OC(=O)c1cc(O)c(O)c(OC(=O)c2cc(O)c(O)c(O)c2)c1)c1cc(O)c(O)c(OC(=O)c2cc(O)c(O)c(O)c2)c1 (some centres undefined) | . | . | . | . | . | 3.5µM* | 22µM*
Fc1ccccc1Sc1ccccc1CNC1=NCCN1 | -10% | ? | ? | -19% | 1 | -9% | .
Cc1c2c(c(O)c3c(O)cccc13)C(=O)O[C@H]2C1C(N(C)C)C(O)=C(C(N)=O)C(=O)[C@H]1O (some centres undefined) | . | . | . | . | . | 3.2µM* | -14%
O=C(NN1C(=O)CSC1=S)C(=O)NN1C(=O)CSC1=S | ? | 32µM* | -28% | -27% | -67* | -4% | -10%
Oc1c(Cl)cc(Cl)cc1/C=N/c1nc(-c2ccc(Cl)cc2)cs1 | -26% | ? | -6% | -13% | ? | 1% | .
Nc1nc(-c2ccccc2)c(N=Nc2ccc(Cl)cc2)s1 | ? | ? | ? | ? | 3 | -8% | 2%[25.6 µM]
Cc1c(Cl)cccc1NC(=S)N(CCN(C)C)C(C)c1ccccn1 (centres undefined) | 50µM* | -9% | 28% | -1% | -2 | 3% | -3%[25.6 µM]
CCOC(=O)N1CCN(C(=O)C(=O)NN)CC1 | -12% | -14% | 15% | -5% | 5 | 26% | .
CCOC(=O)[C@H](CCc1ccccc1)N[C@@H](C)C(=O)N1[C@H](C(=O)O)C[C@H]2CCCC[C@@H]21 | . | . | . | . | . | 1% | -29%
COc1ccccc1N1CCN(C(=O)c2ccc(CN3CCc4ccccc4C3)cc2)CC1 | -1% | ? | 7% | -1% | . | 0% | .
Brc1ccc(C2Nc3cccc4cccc(c34)N2)o1 | ? | ? | ? | -29% | . | -10% | -22%
